Laboratory results taken from PubChem BioAssay AID1851 (National Center for Advancing Translational Sciences (NCATS), 2009).
Hit rate of the full screen: of about 16,000 compounds, about 4,000 (25%) were called active. Inconclusive results (about 26%) are left out. The call rests on the fitted dose curve; in most records, active means well fitted curve in the direction sought with a large enough effect; inconclusive means small, poorly fitted or top-dose-only effect, or effect the other way; inactive means no such curve, though single readings can be large or run the other way. Only a sample is shown.

What follows are compounds tested against Cytochrome P450 2C9 (Homo sapiens) (UniProt P11712) (assay: Cytochrome panel assay with activity outcomes). Conditions: recombinant CYP, pro-luciferin dealkylation, luminescence, p450-cyp2c9; series mostly up to 57.1 µM.
Cytochrome P450 2C9 (Homo sapiens), sequence (P11712 whole entry, looked up): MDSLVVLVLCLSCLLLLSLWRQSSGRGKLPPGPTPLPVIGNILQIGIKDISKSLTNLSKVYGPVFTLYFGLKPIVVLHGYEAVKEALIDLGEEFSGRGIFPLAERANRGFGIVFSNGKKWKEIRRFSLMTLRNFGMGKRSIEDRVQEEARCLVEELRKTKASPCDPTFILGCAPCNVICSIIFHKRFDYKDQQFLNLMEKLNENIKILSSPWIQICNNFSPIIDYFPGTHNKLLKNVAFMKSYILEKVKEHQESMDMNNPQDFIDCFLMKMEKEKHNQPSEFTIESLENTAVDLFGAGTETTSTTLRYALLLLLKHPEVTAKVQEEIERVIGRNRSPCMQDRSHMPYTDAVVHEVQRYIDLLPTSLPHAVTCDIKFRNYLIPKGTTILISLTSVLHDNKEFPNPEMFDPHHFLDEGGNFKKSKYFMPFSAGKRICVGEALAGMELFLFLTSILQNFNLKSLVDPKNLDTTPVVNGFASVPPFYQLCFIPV
On the % scale 0 is the no-effect control and ±100 the full control effect.

Structure (SMILES) | AC50 | activity, negative = inhibition
Cc1nc2cnc(Oc3ccccc3)nc2n(C)c1=O | inactive | –
CCOc1ccc(N(CC(=O)NCc2ccc(OC)cc2)S(=O)(=O)c2c(C)noc2C)cc1 | inactive | –
COC(=O)[C@@]1(Cc2ccc(F)cc2)[C@H]2c3cc(C(=O)N4CCCC4)n(CCN4CNCC4=O)c3C[C@H]2CN1C(=O)c1ccccc1 | 7.94 µM (active) | –
COc1ccccc1N1CCN(C(=O)/C=C/c2ccc3c(c2)OCO3)CC1 | 14.1 µM (active) | –
C=CC[C@H](N)C(=O)O | inactive | –
CN1CCN(C(c2ccccc2)c2ccccc2)CC1 | inactive | –
Cc1cccc2cc(CN(Cc3ccccc3)C(=O)c3cccc(F)c3)c(Cl)nc12 | 2.24 µM (active) | –
COC(=O)c1ccc(/C=N\NC(=O)c2ccc(C)cc2Cl)cc1 | 8.91 µM (active) | –
Cc1cccc(CN2CCN(CC(=O)O)C2=O)c1 | inactive | –
COc1ccc(NC(=O)N2CC3(CCN(S(C)(=O)=O)CC3)C2)cc1 | inactive | –
COc1cccc(-c2nccc(-n3ccnc3)n2)c1 | – | -24.4% [at 2.29 µM] (inactive)
O=c1[nH]c(=O)n([C@@H]2C[C@H](O)[C@H](CO)O2)cc1I | inactive | –
COc1ccc(NC(=O)N2CC3(CCN(C(=O)c4c(C)noc4C)CC3)C2)cc1 | inactive | –
COc1ccc(COC(=O)N/N=C2/C[C@@H](O)[C@@H](O)[C@@H]3[C@@H]4C(=O)N(c5cccc(Oc6ccccc6)c5)C(=O)[C@H]4CC[C@@H]23)cc1 | – | -7.36% [at 11.4 µM] (inactive)
CN(C)C(=O)c1ccc(-c2nc(Nc3ccncc3)c3ccccc3n2)cc1 | – | -8.55% [at 2.29 µM] (inactive)
C[C@H](O)[C@H](O)[C@@H]1CNc2nc(N)[nH]c(=O)c2N1 | inactive | –
CCOC(=O)c1c(NC(=O)c2c(C)noc2C)sc2c1CCCCC2 | inactive | –
C/C=C\C[C@H](C)[C@H](O)[C@H]1C(=O)N[C@@H](CC)C(=O)N(C)CC(=O)N(C)[C@@H](CC(C)C)C(=O)N[C@@H](C(C)C)C(=O)N(C)[C@@H](CC(C)C)C(=O)N[C@@H](C)C(=O)N[C@@H](C)C(=O)N(C)[C@@H](CC(C)C)C(=O)N(C)[C@@H](CC(C)C)C(=O)N(C)[C@@H](C(C)C)C(=O)N1C | inactive | –
CNC(=S)NNC(=O)COc1ccccc1C | inactive | –
O=C1C2=CC[C@@H]3C(=O)N(c4ccc(F)cc4F)C(=O)[C@H]3[C@H]2[C@H](O)[C@H]2O[C@H]12 | – | 4.69% [at 11.4 µM] (inactive)
CCOc1ccc(OCc2ccc(C(=O)NCc3cccnc3)o2)cc1 | 12.6 µM (active) | –
C=CCc1cc(C=O)cc(OC)c1OCc1ccc(Cl)cc1 | 8.91 µM (active) | –

Structure (SMILES) | AC50 | activity, negative = inhibition
Cc1nc2ncnn2c(C)c1CCC(=O)NCc1ccccc1 | inactive | –
Clc1ccc(-c2nnc(-c3ccccc3)c(N3CCSCC3)n2)cc1 | 14.1 µM (active) | –
COc1ccc([C@@H](Nc2ccccn2)c2cc(C(C)(C)C)cc(C(C)(C)C)c2O)cc1 | 2.51 µM (active) | –
CCC(O)CNc1nc(-n2nc(C)cc2C)nc2sc3c(c12)CC(C)(C)OC3 (stereo not drawn) | 14.1 µM (active) | –
Cn1c(=O)c2c(ncn2CCO)n(C)c1=O | – | -1.08% [at 25.6 µM] (inactive)
CCn1c(C)cc(/C=C2\NC(=O)N(Cc3ccc(Cl)cc3)C2=O)c1C | inactive | –
CCOc1ccc(CCNC(=O)C2CCN(S(=O)(=O)CC)CC2)cc1OCC | inactive | –
O=C1C2=CC[C@H]3C(=O)N(c4cccc(Oc5ccccc5)c4)C(=O)[C@@H]3[C@@H]2[C@H](O)[C@@H]2O[C@H]12 | – | 4.88% [at 11.4 µM] (inactive)
N#CCCn1c(=O)c(-c2ccccc2)nc2cnc(OCc3ccccc3)nc21 | 12.6 µM (active) | –
CCN(CC)c1ccc2c(c1)OC(N)=C(C#N)C2c1cccnc1 (stereo not drawn) | 7.94 µM (active) | –
CC(C)(C)N1C(=O)[C@H]2[C@H]3[C@H](O)[C@H](O)C/C(=N/NC(=O)OCc4ccccc4)[C@@H]3CC[C@@H]2C1=O | – | 29.2% [at 11.4 µM] (inactive)
Cc1nc(NC(=O)c2ccccc2)sc1-c1csc(Nc2ccc(Cl)cc2Cl)n1 | inactive | –
S=C(S)NCCN1CCNCC1 | – | -16.5% [at 11.4 µM] (inactive)
Cc1nc2cnc(N3CCNCC3)nc2n(Cc2cccs2)c1=O | inactive | –
O=C1Nc2ccccc2Nc2ncccc21 | inactive | –
O=c1c(-c2ccc(O)cc2)coc2cc(O)ccc12 | 6.31 µM (active) | –
CCNCCCNCCCNCCCNCC | inactive | –
C=CC1=C(C)C2=Cc3c(C=C)c(C)c4[n]3[Sn+2][n]3c(c(C)c(CCC(=O)O)c3=CC3=NC(=C4)C(C)=C3CCC(=O)O)=CC1=N2 | inactive | –
CSCCC(NC=C1C(=O)OC(C)(C)OC1=O)C(=O)O (stereo not drawn) | inactive | –
CC(=O)OC[C@@H]1O[C@H](C/C=N\O[C@@H](C)c2cn([C@H]3COC[C@H]3O)nn2)C=C[C@@H]1OC(C)=O | – | 17.7% [at 11.4 µM] (inactive)
COc1cccc(Nc2ncc3nc(CCc4ccccc4)c(=O)n(C4CC4)c3n2)c1 | inactive | –
COc1ccccc1-c1nccc(NCc2ccccc2)n1 | – | 4.32% [at 2.29 µM] (inactive)

Structure (SMILES) | AC50 | activity, negative = inhibition
CCCCC(=O)OCc1cn(-c2ccc(Cl)cc2)nn1 | 17.8 µM (active) | –
Cc1c(C(=O)Nc2nccs2)sc2nc(-c3cccs3)cc(C(F)(F)F)c12 | 3.16 µM (active) | –
CC[C@@]12CCCN3CCc4c(n(c5ccccc45)[C@](O)(C(=O)OC)C1)[C@H]32 | inactive | –
CO[C@@]12C[C@@H](COC(=O)c3cncc(Br)c3)CN(C)[C@H]1Cc1cn(C)c3cccc2c13 | inactive | –
O=C(c1ccco1)N1CCC2(CC1)CN(c1cccc(-c3ccccc3)c1)C2 | inactive | –
Oc1ccc([C@@H]2CNCCc3c2cc(O)c(O)c3Cl)cc1 | inactive | –
O=C(NC12CC3CC(CC(C3)C1)C2)c1ccc(COc2ccc(Cl)cc2[N+](=O)[O-])o1 | 7.94 µM (active) | –
O=C1N=C(N2CCC(Cc3ccccc3)CC2)S/C1=C/c1cn[nH]c1-c1ccccc1 | 0.447 µM (active) | –
CCCCCCCCN1C(=O)N(C)C(N(O)C(=O)NC)C1(C)C (stereo not drawn) | inactive | –
COc1ccc(C(=O)N2CCC3(CC2)CN(C(=O)NC(C)C)C3)cc1 | inactive | –
C/C(CCN1CCc2nc(-c3ccccc3)c(-c3ccccc3)cc2C1)=N\OC[C@@H](O)[C@@H]1O[C@@H]2OC(C)(C)O[C@@H]2[C@H]1O | – | -8.77% [at 11.4 µM] (inactive)
COc1ccc2c(c1)CCc1sc(NC(=O)c3ccc(C)cc3)nc1-2 | 5.01 µM (active) | –
CC(C)C[C@@H](N)C(=O)Nc1ccc2ccccc2c1 | – | -7.85% [at 11.4 µM] (inactive)
O=C(Oc1oc(-c2ccco2)nc1C=Nc1ccc(Cl)cc1)c1ccco1 | inactive | –
COc1ccc(O)c(/C=N/NC(=O)CSc2nnc(C)n2-c2ccccc2)c1 | inactive | –
C/C=C\C[C@@H](C)[C@@H](O)[C@H]1C(=O)N[C@@H](CC)C(=O)N(C)CC(=O)N(C)[C@@H](CC(C)C)C(=O)N[C@@H](C(C)C)C(=O)N(C)[C@@H](CC(C)C)C(=O)N[C@@H](C)C(=O)N[C@H](C)C(=O)N(C)[C@@H](CC(C)C)C(=O)N(C)[C@@H](CC(C)C)C(=O)N(C)[C@@H](C(C)C)C(=O)N1C | inactive | –
COC(=O)C1(CC(C)C)C=C2C(=C(C(C)C)C(=O)C2C)CN1 (stereo not drawn) | 12.6 µM (active) | –
CCOc1ccc(CC(=O)Nc2sc(Cc3ccccc3)c(C)c2C(N)=O)cc1OCC | inactive | –
COC(=O)c1ccccc1-c1ccc(/C=C2\C(=O)N(c3ccccc3)N=C2c2ccccc2)o1 | 5.62 µM (active) | –
COC(=O)C1CCN(CC(=O)Nc2sc3c(c2C#N)CCC3)CC1 | 5.62 µM (active) | –
CCOC(=O)C1C(=O)C=C(c2ccc(NS(C)(=O)=O)cc2)CC1c1ccco1 (stereo not drawn) | 4.47 µM (active) | –
COc1cccc(-c2noc(-c3cccnc3)n2)c1 | 15.8 µM (active) | –

Structure (SMILES) | AC50 | activity, negative = inhibition
O=C(OCC1CC(c2ccccc2)=NO1)c1ccc(Cl)cc1 (stereo not drawn) | inactive | –
O=C1CN=C(Nc2ccccc2)N1Cc1cccs1 | 17.8 µM (active) | –
CSC1=C(C#N)C(c2ccccc2Cl)C2=C(N1)c1ccccc1C2=O (stereo not drawn) | 1 µM (active) | –
COC(=O)c1ccc(C(NC(=O)c2ccccc2)[C@]2(C)C[C@H]2C2CCCCC2)cc1 (stereo partly drawn) | inactive | –
COC(=O)c1ccccc1Oc1c(F)c(F)nc(N2CCOCC2)c1F | 15.8 µM (active) | –
COc1ccccc1CNc1ncncc1-c1ccc(C(=O)N(C)C)cc1 | – | -24.3% [at 2.29 µM] (inactive)
CCOC(=O)c1sc(NC(=O)CSc2n[nH]c(-c3ccc(Cl)cc3Cl)n2)c(C#N)c1C | 1.26 µM (active) | –
CN1C(=O)/C(=N\OC(=O)c2cccc3ccccc23)c2ccccc21 | 2.82 µM (active) | –
O=c1cnc2cnc(Oc3ccccc3)nc2n1CCc1ccccc1 | 3.16 µM (active) | –
Cc1cc(NC(=O)CN2C(=O)NC(C)(c3ccc(OC(F)F)cc3)C2=O)no1 (stereo not drawn) | inactive | –
Clc1ccc2c(NCCNc3ccnc4cc(Cl)ccc34)ccnc2c1 | – | -3.79% [at 11.4 µM] (inactive)
O=C(Nc1ccccc1)N1CCCC2(CCN(C(=O)c3cnccn3)CC2)C1 | inactive | –
COC(=O)[C@@]1(Cc2ccc(OC)cc2)[C@H]2c3cc(C(=O)N4CCCC4)n(Cc4cc(F)cc5c4OCOC5)c3C[C@H]2CN1C(=O)c1ccccc1 | 6.31 µM (active) | –
COc1ccc(CNc2ncncc2-c2cccc(C#N)c2)c(OC)c1 | – | -28.7% [at 2.29 µM] (inactive)
COc1cccc(Nc2ncc3nc(CCc4ccccc4)c(=O)n(CCC#N)c3n2)c1 | inactive | –
Cc1ccc(S(=O)(=O)N[C@H](C(=O)N2CCC(C(=O)NCC(=O)O)CC2)C(C)C)cc1 | inactive | –
CCN(CC)CCOC(=O)C(c1ccccc1)c1ccccc1 | inactive | –
CON(C)C(=O)c1nnc2c(n1)[nH]c1ccccc12 | – | -19% [at 11.4 µM] (inactive)
O=c1c(-c2ccccc2)nc2cnc(N3CCOCC3)nc2n1C[C@H]1CCCO1 | inactive | –
C#CCn1c(=O)c2c(ncn2C)n(C)c1=O | inactive | –
CN(C)Cc1ccccc1-c1ccc2ncnc(N(C)Cc3ccco3)c2c1 | – | -5.32% [at 2.29 µM] (inactive)
NCCNS(=O)(=O)c1ccc(N)cc1 | – | -0.285% [at 11.4 µM] (inactive)
